Experimental data reported in the supplement of paper PMC7765376.
Where a name gives a salt, the structure may show the parent alone. The full ranking holds about 1,500 compounds; the median of “Excess HSA synergy score (sum over dose matrix of excess over highest single agent)” is about 43, and the lowest 2% start at about -900. The list comes from a sample in which the lowest values are over-represented; it also holds similar structures and randomly drawn compounds.

Tested on: PEO-1
Experiment: Excess HSA synergy score (sum over dose matrix of excess over highest single agent) (score (summed % response)); higher = less synergy / more antagonism (negative = synergy)
Settings: 72 h, read-out: viability/apoptosis luminescence (CellTiter-Glo or Caspase3-Glo / not stated per table)
[1] = matrix design: 6x6, 5-fold dilutions (primary screen)
[2] = matrix design: 10x10, 9-step dilutions (confirmatory)

Row | SMILES | Excess HSA synergy score [1] | Excess HSA synergy score [2]
1 | O=S(=O)(O)c1ccc2cc(N=Nc3cc(S(=O)(=O)O)c4cccnc4c3O)ccc2c1 + CC[C@H](NC(=O)[C@H](C)NC)C(=O)N1C[C@@H](O)C[C@H]1Cc1c(-c2[nH]c3cc(F)ccc3c2C[C@@H]2C[C@H](O)CN2C(=O)[C@H](CC)NC(=O)[C@H](C)NC)[nH]c2cc(F)ccc12 [Birinapant] | 130 | –
2 | C[C@@H](Oc1cc(-c2cnn(C3CCNCC3)c2)cnc1N)c1c(Cl)ccc(F)c1Cl [Crizotinib] + CC[C@H](NC(=O)[C@H](C)NC)C(=O)N1C[C@@H](O)C[C@H]1Cc1c(-c2[nH]c3cc(F)ccc3c2C[C@@H]2C[C@H](O)CN2C(=O)[C@H](CC)NC(=O)[C@H](C)NC)[nH]c2cc(F)ccc12 [Birinapant] | -219 | –
3 | CCc1cccc(CC)c1NC(=O)N1Cc2[nH]nc(NC(=O)c3ccc(N4CCN(C)CC4)cc3)c2C1 + CC[C@H](NC(=O)[C@H](C)NC)C(=O)N1C[C@@H](O)C[C@H]1Cc1c(-c2[nH]c3cc(F)ccc3c2C[C@@H]2C[C@H](O)CN2C(=O)[C@H](CC)NC(=O)[C@H](C)NC)[nH]c2cc(F)ccc12 [Birinapant] | -207 | –
4 | CCNC(=O)Nc1ccc2ncc(Nc3ccc(C)cc3)nc2n1 + CC[C@H](NC(=O)[C@H](C)NC)C(=O)N1C[C@@H](O)C[C@H]1Cc1c(-c2[nH]c3cc(F)ccc3c2C[C@@H]2C[C@H](O)CN2C(=O)[C@H](CC)NC(=O)[C@H](C)NC)[nH]c2cc(F)ccc12 [Birinapant] | 77.2 | –
5 | CN1CC2c3ccccc3Oc3ccc(Cl)cc3C2C1 (configuration not stated) [Asenapine maleate] + CC[C@H](NC(=O)[C@H](C)NC)C(=O)N1C[C@@H](O)C[C@H]1Cc1c(-c2[nH]c3cc(F)ccc3c2C[C@@H]2C[C@H](O)CN2C(=O)[C@H](CC)NC(=O)[C@H](C)NC)[nH]c2cc(F)ccc12 [Birinapant] | 164 | –
6 | Cc1ccc(NC(=O)c2cccc(C(C)(C)C#N)c2)cc1Nc1ccc2ncn(C)c(=O)c2c1 + CC[C@H](NC(=O)[C@H](C)NC)C(=O)N1C[C@@H](O)C[C@H]1Cc1c(-c2[nH]c3cc(F)ccc3c2C[C@@H]2C[C@H](O)CN2C(=O)[C@H](CC)NC(=O)[C@H](C)NC)[nH]c2cc(F)ccc12 [Birinapant] | 31.8 | –
7 | Cc1cnc(-c2cc(N3CCN(C(=O)CCS(C)(=O)=O)CC3)ncc2Cl)c(C)c1 + CC[C@H](NC(=O)[C@H](C)NC)C(=O)N1C[C@@H](O)C[C@H]1Cc1c(-c2[nH]c3cc(F)ccc3c2C[C@@H]2C[C@H](O)CN2C(=O)[C@H](CC)NC(=O)[C@H](C)NC)[nH]c2cc(F)ccc12 [Birinapant] | 211 | –
8 | CC1(C)OC2=C(C(=O)c3ccccc3C2=O)[C@H](NCc2ccccc2)[C@@H]1O + CC[C@H](NC(=O)[C@H](C)NC)C(=O)N1C[C@@H](O)C[C@H]1Cc1c(-c2[nH]c3cc(F)ccc3c2C[C@@H]2C[C@H](O)CN2C(=O)[C@H](CC)NC(=O)[C@H](C)NC)[nH]c2cc(F)ccc12 [Birinapant] | 60.3 | –
9 | COC(=O)Nc1ccc(-c2nc(N3CCOCC3)c3cnn(C4CCN(C(=O)OC)CC4)c3n2)cc1 + CC[C@H](NC(=O)[C@H](C)NC)C(=O)N1C[C@@H](O)C[C@H]1Cc1c(-c2[nH]c3cc(F)ccc3c2C[C@@H]2C[C@H](O)CN2C(=O)[C@H](CC)NC(=O)[C@H](C)NC)[nH]c2cc(F)ccc12 [Birinapant] | -64.3 | –
10 | O=C(CCN1CCN(C(=O)OCc2cc(Cl)cc(Cl)c2)CC1)c1ccc2[nH]c(=O)oc2c1 + CC[C@H](NC(=O)[C@H](C)NC)C(=O)N1C[C@@H](O)C[C@H]1Cc1c(-c2[nH]c3cc(F)ccc3c2C[C@@H]2C[C@H](O)CN2C(=O)[C@H](CC)NC(=O)[C@H](C)NC)[nH]c2cc(F)ccc12 [Birinapant] | -22.5 | –
11 | COc1cc(C(=O)NC2CCN(C)CC2)ccc1Nc1ncc2c(n1)N(C1CCCC1)CCC(=O)N2C(C)C + CC[C@H](NC(=O)[C@H](C)NC)C(=O)N1C[C@@H](O)C[C@H]1Cc1c(-c2[nH]c3cc(F)ccc3c2C[C@@H]2C[C@H](O)CN2C(=O)[C@H](CC)NC(=O)[C@H](C)NC)[nH]c2cc(F)ccc12 [Birinapant] | 135 | –
12 | Cc1nc(Nc2n[nH]c3c2CN(C(=O)N[C@H](CN(C)C)c2ccccc2)C3(C)C)c2sccc2n1 + CC[C@H](NC(=O)[C@H](C)NC)C(=O)N1C[C@@H](O)C[C@H]1Cc1c(-c2[nH]c3cc(F)ccc3c2C[C@@H]2C[C@H](O)CN2C(=O)[C@H](CC)NC(=O)[C@H](C)NC)[nH]c2cc(F)ccc12 [Birinapant] | -399 | -1930
13 | O=C1NC(=O)[C@@H](c2cn3c4c(cccc24)CCC3)[C@@H]1c1c[nH]c2ccccc12 [Tivantinib] + CC[C@H](NC(=O)[C@H](C)NC)C(=O)N1C[C@@H](O)C[C@H]1Cc1c(-c2[nH]c3cc(F)ccc3c2C[C@@H]2C[C@H](O)CN2C(=O)[C@H](CC)NC(=O)[C@H](C)NC)[nH]c2cc(F)ccc12 [Birinapant] | -96.6 | –
14 | CC[C@@H]1C(=O)N(C)c2cnc(Nc3ccc(C(=O)NC4CCN(C)CC4)cc3OC)nc2N1C1CCCC1 + CC[C@H](NC(=O)[C@H](C)NC)C(=O)N1C[C@@H](O)C[C@H]1Cc1c(-c2[nH]c3cc(F)ccc3c2C[C@@H]2C[C@H](O)CN2C(=O)[C@H](CC)NC(=O)[C@H](C)NC)[nH]c2cc(F)ccc12 [Birinapant] | -84.2 | –
15 | O=C(O)c1ccc(-c2cc3cccnc3c(-c3ccc4nonc4c3)n2)cc1 + CC[C@H](NC(=O)[C@H](C)NC)C(=O)N1C[C@@H](O)C[C@H]1Cc1c(-c2[nH]c3cc(F)ccc3c2C[C@@H]2C[C@H](O)CN2C(=O)[C@H](CC)NC(=O)[C@H](C)NC)[nH]c2cc(F)ccc12 [Birinapant] | -117 | –
16 | CC[C@@H]1C(=O)N(C)c2cnc(Nc3ccc(C(=O)N[C@H]4CC[C@H](N5CCN(CC6CC6)CC5)CC4)cc3OC)nc2N1C(C)C [Volasertib] + CC[C@H](NC(=O)[C@H](C)NC)C(=O)N1C[C@@H](O)C[C@H]1Cc1c(-c2[nH]c3cc(F)ccc3c2C[C@@H]2C[C@H](O)CN2C(=O)[C@H](CC)NC(=O)[C@H](C)NC)[nH]c2cc(F)ccc12 [Birinapant] | 22.4 | -1030
17 | COc1ccc(-n2nc(C(N)=O)c3c2C(=O)N(c2ccc(N4CCCCC4=O)cc2)CC3)cc1 [Apixaban] + CC[C@H](NC(=O)[C@H](C)NC)C(=O)N1C[C@@H](O)C[C@H]1Cc1c(-c2[nH]c3cc(F)ccc3c2C[C@@H]2C[C@H](O)CN2C(=O)[C@H](CC)NC(=O)[C@H](C)NC)[nH]c2cc(F)ccc12 [Birinapant] | -103 | –
18 | NC[C@H]1O[C@H](O[C@H]2[C@H](O)[C@@H](O[C@H]3O[C@H](CO)[C@@H](O)[C@H](N)[C@H]3O)[C@H](N)C[C@@H]2N)[C@H](O)[C@@H](O)[C@@H]1O [Kanamycin] + CC[C@H](NC(=O)[C@H](C)NC)C(=O)N1C[C@@H](O)C[C@H]1Cc1c(-c2[nH]c3cc(F)ccc3c2C[C@@H]2C[C@H](O)CN2C(=O)[C@H](CC)NC(=O)[C@H](C)NC)[nH]c2cc(F)ccc12 [Birinapant] | -24.6 | –
19 | CCOC(=O)N1CCN(/[N+]([O-])=N/Oc2ccc([N+](=O)[O-])cc2C#N)CC1 + CC[C@H](NC(=O)[C@H](C)NC)C(=O)N1C[C@@H](O)C[C@H]1Cc1c(-c2[nH]c3cc(F)ccc3c2C[C@@H]2C[C@H](O)CN2C(=O)[C@H](CC)NC(=O)[C@H](C)NC)[nH]c2cc(F)ccc12 [Birinapant] | 10.9 | –
20 | O=C(O)c1ccccc1C(=O)Nc1ccc(-c2ccccc2)cc1 [Kartogenin] + CC[C@H](NC(=O)[C@H](C)NC)C(=O)N1C[C@@H](O)C[C@H]1Cc1c(-c2[nH]c3cc(F)ccc3c2C[C@@H]2C[C@H](O)CN2C(=O)[C@H](CC)NC(=O)[C@H](C)NC)[nH]c2cc(F)ccc12 [Birinapant] | 460 | –
